# From PubChem BioAssay (NCATS)
# Values joined by “and” are separate entries in the source; they are usually repeats but may differ in a detail not shown here. Equal values may be shown once. Inconclusive results are not listed. Where a call stands in place of a potency, no number is given. Values without a mark were called inactive. Active and inactive are the calls of the source. Calls come from the whole dose curve; as a rule, active = well fitted curve in the direction sought with a large enough effect; inconclusive = small, poorly fitted or top-dose-only effect, or another doubt; inactive = no such curve, though single readings can be large; an effect the other way counts as inactive or inconclusive.
# What was measured:
# [1] = tested on: TAB109; assay: qHTS profiling for inhibitors of Plasmodium falciparum proliferation (AID 504749); note: nearly all actives have a fitted effect of over 60% in size; note: potency is the fitted concentration of half-maximal effect; settings: P. falciparum in erythrocytes, SYBR Green DNA, 72 h; series mostly up to 28.7 µM
# Outline: (§1)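 SYBR Green fluorescence of parasite DNA, read after lysis and overnight dark incubation, measured growth over 72 h in erythrocyte culture at 0.3% parasitemia and 2.5% hematocrit. Data normalised to DMSO and 0.29 uM artemisinin, with plate-drift correction.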
# [2] = tested on: TAB113; assay: as above; settings: P. falciparum in erythrocytes, SYBR Green DNA, 72 h; series mostly up to 28.7 µM
# Outline: as §1
# [3] = tested on: TAB165; assay: as above; settings: P. falciparum in erythrocytes, SYBR Green DNA, 72 h; series mostly up to 28.7 µM
# Outline: as §1
# [4] = tested on: W2; assay: as above; settings: P. falciparum in erythrocytes, SYBR Green DNA, 72 h; series mostly up to 28.7 µM
# Outline: as §1
# [5] = tested on: CRL-7250; assay: Cytotoxic Profiling of Annotated Libraries Using Quantitative High-Throughput Screening (AID 1296008); settings: Five cell lines viability, CellTiter-Glo ATP luminescence, 48-72 h; max response: stronger effect = lower value; note: nearly all actives have a fitted effect of over 60% in size; note: potency is the fitted concentration of half-maximal effect
# Outline: (§2)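 Cytotoxicity was measured as CellTiter-Glo ATP luminescence, read after 10 min at room temperature. Compound treatment of the cells lasted 48 or 72 hr at 37 degrees Celsius in a qHTS format.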
# [6] = tested on: HEK293; assay: as above; settings: Five cell lines viability, CellTiter-Glo ATP luminescence, 48-72 h; max response: stronger effect = lower value
# Outline: as §2
# [7] = tested on: HaCat; assay: as above; settings: Five cell lines viability, CellTiter-Glo ATP luminescence, 48-72 h; max response: stronger effect = lower value
# Outline: as §2
# [8] = tested on: KB-3-1; assay: as above; settings: Five cell lines viability, CellTiter-Glo ATP luminescence, 48-72 h; max response: stronger effect = lower value
# Outline: as §2
# [9] = tested on: NIH3T3; assay: as above; settings: Five cell lines viability, CellTiter-Glo ATP luminescence, 48-72 h; max response: stronger effect = lower value
# Outline: as §2
# [10] = tested on: HACAT; assay: qHTS assay to identify novel small-molecules to repurpose for Merkel cell carcinoma treatment (AID 1296009); settings: MCC and control cell lines, CellTiter-Glo viability, 72 h; at 44.8 µM (top of the series) unless noted; note: nearly all actives have a fitted effect of over 60% in size
# Outline: (§3)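 Cell viability, measured as CellTiter-Glo luminescence, was normalized between DMSO and no-cell wells. The cells had been exposed to 8- or 11-point compound dilutions for 72 hr at 37 degree celsius.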
# [11] = tested on: HEK293T; assay: as above; settings: MCC and control cell lines, CellTiter-Glo viability, 72 h; at 44.8 µM (top of the series) unless noted
# Outline: as §3
# [12] = tested on: MCC-13; assay: as above; settings: MCC and control cell lines, CellTiter-Glo viability, 72 h; series mostly up to 46 µM
# Outline: as §3
# [13] = tested on: MCC-26; assay: as above; settings: MCC and control cell lines, CellTiter-Glo viability, 72 h; series mostly up to 46 µM
# Outline: as §3
# [14] = tested on: MKL-1; assay: as above; settings: MCC and control cell lines, CellTiter-Glo viability, 72 h; series mostly up to 46 µM
# Outline: as §3
# [15] = tested on: MKL-2; assay: as above; settings: MCC and control cell lines, CellTiter-Glo viability, 72 h; series mostly up to 46 µM
# Outline: as §3
# [16] = tested on: NIH3T3; assay: as above; settings: MCC and control cell lines, CellTiter-Glo viability, 72 h; at 44.8 µM (top of the series) unless noted
# Outline: as §3
# [17] = tested on: UISO; assay: as above; settings: MCC and control cell lines, CellTiter-Glo viability, 72 h; series mostly up to 46 µM
# Outline: as §3
# [18] = tested on: WaGa; assay: as above; settings: MCC and control cell lines, CellTiter-Glo viability, 72 h; series mostly up to 46 µM
# Outline: as §3
# [19] = tested on: C33A; assay: Primary qHTS to identify gynecologic anti-cancer compounds using libraries of approved drugs and bioactive compounds (AID 1345084); settings: Gynecologic cancer cell panel viability, ATPlite luminescence, 48 h; series mostly up to 57.5 µM; note: nearly all actives have a fitted effect of over 55% in size
# Outline: (§4)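 Five-concentration response, 48 h; readout is ATP-driven luciferase luminescence.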
# [20] = tested on: CAOV3; assay: as above; settings: Gynecologic cancer cell panel viability, ATPlite luminescence, 48 h; series mostly up to 57.5 µM
# Outline: as §4
smiles,measurement,setting,value
CCOC(=O)[C@H](CCc1ccccc1)N[C@@H](C)C(=O)N1C(=O)N(C)C[C@H]1C(=O)O,Potency,[1],inactive
same,Potency,[2],inactive
same,Potency,[3],inactive
same,Potency,[4],inactive
same,max response,[5],1.6%
same,outcome,[5],inactive
same,max response,[6],-1.24%
same,outcome,[6],inactive
same,max response,[7],0.859%
same,outcome,[7],inactive
same,max response,[8],5.5% and 4.49%
same,max response,[9],4.99%
same,outcome,[9],inactive
same,outcome,[10],inactive
same,outcome,[11],inactive
same,Potency,[12],inactive
same,Potency,[13],inactive
same,Potency,[14],inactive
same,Potency,[15],inactive
same,outcome,[16],inactive
same,Potency,[17],inactive
same,Potency,[18],inactive
same,Potency,[19],inactive
same,Potency,[20],inactive
COc1ccc(Cl)cc1C(=O)NCCc1ccc(S(=O)(=O)NC(=O)NC2CCCCC2)cc1,Potency,[1],inactive
same,Potency,[2],inactive
same,Potency,[3],inactive
same,max response,[5],-1.35% and -10.9%
same,max response,[6],-12.8%
same,outcome,[6],inactive
same,max response,[7],2.84% and -12.6%
same,max response,[8],-9.53%
same,outcome,[8],inactive
same,max response,[9],-5.68% and -4.29%
same,outcome,[11],inactive
same,Potency,[12],inactive
same,Potency,[13],inactive
same,Potency,[14],inactive
same,Potency,[15],inactive
same,Potency,[17],inactive
same,Potency,[18],inactive
same,Potency,[19],inactive
CCN(CC)C(=O)Nc1ccc(OCC(O)CNC(C)(C)C)c(C(C)=O)c1 (stereo not given),max response,[5],-2.26% and 4.22%
same,max response,[6],-6.49%
same,outcome,[6],inactive
same,outcome,[7],inactive
same,max response,[8],3.46% and 6.71%
same,max response,[9],-5.4% and -0.794%
same,outcome,[10],inactive
same,outcome,[11],inactive
same,Potency,[12],inactive
same,Potency,[13],inactive
same,Potency,[14],inactive
same,Potency,[15],inactive
same,Potency,[17],inactive
same,Potency,[18],inactive
same,Potency,[19],inactive
same,Potency,[20],inactive
O=C(O)[C@H](O)c1ccccc1,max response,[5],-7.55%
same,outcome,[6],inactive
same,outcome,[7],inactive
same,max response,[8],5.08%
same,outcome,[9],inactive
same,outcome,[10],inactive
same,outcome,[11],inactive
same,Potency,[12],inactive
same,Potency,[13],inactive
same,Potency,[14],inactive
same,Potency,[15],inactive
same,outcome,[16],inactive
same,Potency,[17],inactive
same,Potency,[18],inactive
same,Potency,[19],inactive
same,Potency,[20],inactive
CS(=O)(=O)c1ccc([C@@H](O)[C@@H](CF)NC(=O)C(Cl)Cl)cc1,max response,[5],-8.92%
same,outcome,[5],inactive
same,Potency,[6],2.99 µM (active)
same,max response,[7],3.4%
same,outcome,[7],inactive
same,max response,[8],-19.8%
same,max response,[9],-3.77% and 0.419%
same,outcome,[10],inactive
same,Potency,[12],inactive
same,Potency,[13],inactive
same,Potency,[14],inactive
same,Potency,[15],inactive
same,Potency,[17],inactive
same,Potency,[18],inactive
same,Potency,[19],inactive
same,Potency,[20],inactive
c1ccc(CN(CC2=NCCN2)c2ccccc2)cc1,Potency,[4],7.57 µM (active)
same,max response,[5],3.95% and 1.52%
same,max response,[6],0.31% and -21.2%
same,max response,[7],4.83%
same,outcome,[7],inactive
same,max response,[8],-11.4% and 8.49%
same,max response,[9],2.96%
same,outcome,[9],inactive
same,outcome,[10],inactive
same,Potency,[12],inactive
same,Potency,[13],inactive
same,Potency,[14],inactive
same,Potency,[15],inactive
same,outcome,[16],inactive
same,Potency,[17],inactive
same,Potency,[18],inactive
same,Potency,[19],inactive
CC(=O)CCC(=O)O,Potency,[1],inactive
same,Potency,[2],inactive
same,Potency,[3],inactive
same,Potency,[4],inactive
same,max response,[5],-8.02%
same,outcome,[6],inactive
same,outcome,[7],inactive
same,max response,[8],2.58%
same,outcome,[9],inactive
same,outcome,[10],inactive
same,outcome,[11],inactive
same,Potency,[12],inactive
same,Potency,[13],inactive
same,Potency,[14],inactive
same,Potency,[15],inactive
same,outcome,[16],inactive
same,Potency,[17],inactive
same,Potency,[18],inactive
same,Potency,[19],inactive
same,Potency,[20],inactive
C[C@]12CC[C@@H]3c4ccc(O)cc4CC[C@H]3[C@@H]1CC[C@@H]2OC(=O)CCC1CCCC1,max response,[5],-19.6%
same,outcome,[5],inactive
same,max response,[6],-8.4%
same,outcome,[7],inactive
same,max response,[9],2.8%
same,outcome,[10],inactive
same,Potency,[12],inactive
same,Potency,[13],inactive
same,Potency,[14],inactive
same,Potency,[15],inactive
same,Potency,[17],inactive
same,Potency,[18],inactive
same,Potency,[19],inactive
same,Potency,[20],inactive
CCN(CC)CCNC(=O)c1cc(Cl)c(N)cc1OC,Potency,[1],inactive
same,Potency,[2],inactive
same,Potency,[3],inactive
same,Potency,[4],inactive
same,max response,[5],0.565%
same,max response,[6],-1.38%
same,outcome,[6],inactive
same,max response,[7],1.24%
same,outcome,[7],inactive
same,max response,[8],7.45%
same,outcome,[8],inactive
same,max response,[9],-2.52%
same,outcome,[9],inactive
same,outcome,[10],inactive
same,outcome,[11],inactive
same,Potency,[12],inactive
same,Potency,[13],inactive
same,Potency,[14],inactive
same,Potency,[15],inactive
same,outcome,[16],inactive
same,Potency,[17],inactive
same,Potency,[18],inactive
same,Potency,[19],inactive
same,Potency,[20],inactive
CCCCc1ncc(/C=C(\Cc2cccs2)C(=O)O)n1Cc1ccc(C(=O)O)cc1,Potency,[1],inactive
same,Potency,[2],inactive
same,Potency,[3],inactive
same,Potency,[4],inactive
same,max response,[5],0.696%
same,outcome,[5],inactive
same,max response,[6],1.61% and 1.3%
same,max response,[7],-8.96%
same,max response,[8],-5.45% and 6.97%
same,max response,[9],-1.7%
same,Potency,[12],inactive
same,Potency,[13],inactive
same,Potency,[14],inactive
same,Potency,[15],inactive
same,Potency,[17],inactive
same,Potency,[18],inactive
same,Potency,[19],inactive
same,Potency,[20],inactive
C[C@@H]1C[C@H]2[C@@H]3C[C@H](F)C4=CC(=O)C=C[C@]4(C)[C@@]3(F)[C@@H](O)C[C@]2(C)[C@@]1(O)C(=O)CO,max response,[5],-4.29%
same,outcome,[5],inactive
same,max response,[6],-7.17%
same,outcome,[6],inactive
same,max response,[7],-8.88% and 2.84%
same,max response,[8],18.2%
same,outcome,[8],inactive
same,max response,[9],-2.74% and -3.01%
same,outcome,[11],inactive
same,Potency,[12],inactive
same,Potency,[13],inactive
same,Potency,[14],inactive
same,Potency,[15],inactive
same,Potency,[17],inactive
same,Potency,[18],inactive
same,Potency,[19],inactive
same,Potency,[20],inactive
